This passage reports AC50 and outcome results from PubChem BioAssay AID2284376 (EPA ToxCast).

Values joined by “and” are separate entries in the source; they are usually repeats but may differ in a detail not shown here. Equal entries are not always repeated. Active and inactive are the calls of the source. Rule for the calls: active = hit-call score of the fitted dose curve at least 0.9, where 1 is the maximum; inactive = score below 0.9.

The assay has as its target Peroxisome proliferator-activated receptor gamma (Homo sapiens) (UniProt P37231). In words: ERF_TW_NR_COA_hPPARG: Eurofins (ERF) Nuclear Receptor (NR) Functional Coactivator Assay for human Peroxisome Proliferator-activated Receptor gamma (PPARg) Agonism, conducted at Taiwan lab site. As to the method:
ERF_TW_NR_COA_hPPARG is a biochemical, single-readout assay that uses extracted gene-proteins in a cell-free assay. Measurements were taken 16 hours after chemical dosing in a 96-well plate. See PPARgamma Human NHR Functional Agonist Coactivator Assay, Panlabs.ERF_TW_NR_COA_hPPARG is an assay component calculated from the ERF_TW_NR_COA_hPPARG assay. It is designed to measure FRET using a type of binding reporter as detected by fluorescence intensity of rosiglitazone with fluorimetry technology.Data from the assay component ERF_TW_NR_COA_hPPARG was analyzed at the assay endpoint, ERF_TW_NR_COA_hPPARG, in the positive analysis fitting direction relative to DMSO as the negative control and baseline of activity. Using a type of binding reporter, gain-of-signal activity can be used to understand changes in binding as they relate to gene PPARG. To generalize the intended target to other relatable targets, this assay endpoint is annotated to the nuclear receptor intended target family, where the subfamily is non-steroidal.
Human recombinant PPARgamma receptors expressed in insect cells are used. Test compound and/or vehicle is incubated with the 2 nM receptors and coactivator peptide for 180 minutes at room temperature. Determination of the amount of complex formed is read spectrofluorimetrically (excitation: 337 nm, emission: 520/490 nm). Test compound-induced increase fluorescence by 50 percent or more (>/=50%) relative to 1 uM GW1929 response indicates possible PPARgamma receptor agonist activity. Test compound-induced inhibition of 5 nM GW1929-induced fluorescence response by 50 percent or more (>/=50%) indicates receptor antagonist activity.

Chain of Peroxisome proliferator-activated receptor gamma (Homo sapiens) (P37231 whole entry, looked up): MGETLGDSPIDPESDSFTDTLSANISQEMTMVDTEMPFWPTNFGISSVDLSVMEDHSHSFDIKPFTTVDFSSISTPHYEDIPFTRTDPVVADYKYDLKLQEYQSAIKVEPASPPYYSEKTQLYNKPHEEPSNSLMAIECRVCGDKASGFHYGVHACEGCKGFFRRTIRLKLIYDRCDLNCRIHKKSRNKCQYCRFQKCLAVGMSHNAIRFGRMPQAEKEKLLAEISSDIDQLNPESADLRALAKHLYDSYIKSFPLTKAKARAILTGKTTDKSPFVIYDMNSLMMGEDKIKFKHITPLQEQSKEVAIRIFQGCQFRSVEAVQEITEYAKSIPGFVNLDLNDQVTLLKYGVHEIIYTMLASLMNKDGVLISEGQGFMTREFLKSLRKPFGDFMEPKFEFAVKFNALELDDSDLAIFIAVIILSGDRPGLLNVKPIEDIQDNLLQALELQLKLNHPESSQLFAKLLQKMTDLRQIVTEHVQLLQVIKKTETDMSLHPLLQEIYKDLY

Turning to `O=C(CC(=O)C(F)(F)C(F)(F)C(F)(F)F)c1cccs1`, the AC50 was 44.4 µM (active) and 43.2 µM (active).
With `NC(=O)c1nc(-c2cccc(-c3cc(F)ccc3OCC(F)(F)C(F)(F)F)c2)n[nH]1`, the molecule was classed as inactive.
Still for that read-out and setting: to `O=C(O)CCC(F)(F)C(F)(F)C(F)(F)F` belongs “inactive”.
